Measurements taken from PubChem BioAssay (Tox21).
Calls of active or inactive are those of the source. Calls come from the whole dose curve; as a rule, active = well fitted curve in the direction sought with a large enough effect in the repeat runs; inconclusive = weak or mixed curves; inactive = flat fitted curve, though single readings scatter.

Test: qHTS assay to test for compound auto fluorescence at 535 nm (green) in HepG2 cells (AID 720675)
Conditions: green autofluorescence 485/535 nm, 1 h; series mostly up to 91.3 µM
Description: National Center for Advancing Translational Sciences [NCATS]
NIH Chemical Genomics Center [NCGC]
U.S. Environmental Protection Agency [EPA]
National Institutes of Environmental Health Sciences [NIEHS]
National Toxicology Program [NTP]
U.S. Food and Drug Administration [FDA]
Compound auto fluorescence often interferes with screening of the compound library against various biological targets and signaling pathways. Some of these compounds may have fluorophoric properties. Such properties may interfere with the assay outputs resulting in false positives and/or negatives. To decrease such complications and ensure the compound activities are relevant in terms of biological response, the Tox21 10K compound library was screened for auto fluorescence.
From the fluorophores used as reporter signals in our screening assays, the auto fluorescence equivalencies of compounds against three fluorophores have been evaluated: Triamterene, Fluorescein and Rose Bengal sodium for blue, green and red fluorescence, respectively. The fluorescence intensities were measured using Excitation/Emission wavelengths at 405/460nm, 485/535nm and 540/590nm for blue, green and red labels, respectively. This assay includes the green fluorescence data.
Tox21 Assay Protocol Summary:
2,000 HepG2 cells in 5 uL of culture medium (MEM containing 10% FBS) per well were dispensed into black wall/clear bottom 1536-well plates using a Multidrop Combi Dispenser (ThermoFisher Scientific, Waltham, MA). The assay plates were incubated overnight at 37 C to allow cell attachment to the well bottom, followed by the transfer of 23 nL compound or DMSO vehicle by a pintool work station (Kalypsys , San Diego, CA). After the assay plates were incubated for 1 hr at 37 C and 5% CO2, fluorescence intensities in the assay plates were measured by an Envision (PerkinElmer, Shelton, CT) plate reader using three labels for measuring blue, green and red fluorescence at […] 460, 535 and 590 nm respectively.
For O=NN1CCOCC1, the outcome was “inactive”. With C[C@]12CC[C@H]3[C@@H](CCC4=CC(=O)CC[C@@H]43)[C@@H]1CC[C@@H]2O the outcome was “inactive”. In the case of O=C(O)c1nn(Cc2ccc(Cl)cc2Cl)c2ccccc12, the outcome is reported as “inactive”. For C[C@]12CCC(=O)C=C1CC[C@@H]1[C@@H]2CC[C@@]2(C)[C@H]1CC[C@]2(C)O, the outcome was “inactive”. In the case of O=NN(c1ccccc1)c1ccccc1, the outcome is reported as “inactive”. In the case of OC(c1ccc(Cl)cc1)(c1cncnc1)c1ccccc1Cl (stereo not given), the outcome is reported as “inactive”. For CC(C)COC(=O)c1ccccc1C(=O)OCC(C)C, the outcome was “inactive”. For CN(C)c1nc(=O)n(C2CCCCC2)c(=O)n1C, the outcome was “inactive”. With CCC1(c2ccc(N)cc2)CCC(=O)NC1=O (stereo not given) the outcome was “inactive”. For CCC/C=N/O, the outcome was “inactive”. In the case of CCOC(=O)c1ccccc1N, the outcome is reported as “inactive”. For NN=C(N)N, the outcome was “inactive”. For C=CC(Cl)CCl (stereo not given), the outcome was “inactive”. For c1ccc2c(c1)Nc1ccccc1S2, the outcome was “inactive”. With ClC(Cl)(Cl)Br the outcome was “inactive”. In the case of COC(=O)Nc1nc2ccccc2[nH]1, the outcome is reported as “inactive”. In the case of CCCCCCCCCC(CC)c1ccc(S(=O)(=O)O)cc1 (stereo not given), the outcome is reported as “inactive”. For CC(C)CON=O, the outcome was “inactive”. For c1ccc(C2CO2)cc1 (stereo not given), the outcome was “inactive”. In the case of ClC(Cl)(Cl)c1ccccc1, the outcome is reported as “inactive”. For CCNCC, the outcome was “inactive”. For CCC[CH2][Sn]([Cl])([CH2]CCC)[CH2]CCC, the outcome was “inactive”. In the case of CC(C)(O)C(=O)Nc1ccc([N+](=O)[O-])c(C(F)(F)F)c1, the outcome is reported as “inactive”. In the case of CCOP(=S)(OCC)OP(=S)(OCC)OCC, the outcome is reported as “inactive”. For OCCOCCO, the outcome was “inactive”. With O=[N+]([O-])/N=C1\NCCN1Cc1ccc(Cl)nc1 the outcome was “inactive”. With CCCCCCCC[N+](C)(CCCCCCCC)CCCCCCCC the outcome was “inactive”. For CC(C)Nc1nc(Cl)nc(NC(C)C)n1, the outcome was “inactive”. With O=[N+]([O-])c1ccc(Nc2ccccc2)cc1 the outcome was “inactive”. For Nc1ncn[nH]1, the outcome was “inactive”. With CCOS(=O)(=O)OCC the outcome was “inactive”. With CCCCSP(=O)(SCCCC)SCCCC the outcome was “inactive”. In the case of N#Cc1cccnc1, the outcome is reported as “inactive”. With COc1ccc(C=O)cc1OC the outcome was “inactive”. For CCC[CH2][Sn]([Cl])([Cl])[CH2]CCC, the outcome was “inactive”. For O=C1CCCO1, the outcome was “inactive”. In the case of CCCCC(C#N)(Cn1cncn1)c1ccc(Cl)cc1 (stereo not given), the outcome is reported as “inactive”. In the case of CNC(=O)Oc1cccc2c1OC(C)(C)C2, the outcome is reported as “inactive”. With Oc1ccc(Cl)cc1Cl the outcome was “inactive”. In the case of C[N+](C)(C)CC(=O)O, the outcome is reported as “inactive”.
